Inconclusive results are not listed. The source made the active and inactive calls. Calls come from the whole dose curve; as a rule, active = well fitted cell-killing curve with a large enough effect; inconclusive = small, poorly fitted or top-dose-only effect, or effect the other way; inactive = no such curve, though single readings can be large or run the other way.
Assay: qHTS of pediatric cancer cell lines to identify multiple opportunities for drug repurposing: Confirmatory screen for LAN-5 cells (AID 1347113); note: nearly all actives have a fitted effect of over 65% in size
Conditions: LAN-5 neuroblastoma cell viability; series mostly up to 45.9 µM
Excerpt: Drug repurposing or repositioning has been offered as a strategy for drug development in oncology programs. This approach has special potential for childhood cancers and other rare or orphan diseases, where the expected return on new drug development has been a disincentive to pharmaceuticals.
In this project we exploit the poly-pharmacology of drugs to discover new indications via phenotypic screening of a panel of 19 well-characterized cell lines derived from solid tumors seen in children and adolescents. The goal is to identify approved drugs with previously unrecognized anticancer properties that has the potential to reveal new mechanisms and biological processes involved in carcinogenesis or drug resistance. We employed a titration-based paradigm (quantitative high-throughput screening or qHTS), where all compounds were tested at multiple concentrations for their effect on cell viability. Concentration-response curves (CRCs) were derived directly from the primary screen, and both potency and efficacy values were used to identify compounds with robust bioactivity profiles. We screened the NIH Chemical Genomics Center (NCGC) Pharmaceutical Collection (NPC) and Mechanism Interrogation Plate (MIPE) small molecule collections of approved and investigational compounds against these cell lines; and measured metabolically active cells after 48 hours of compound treatment as a proxy for cell viability.
Assay Submitter: Nathalia J. Martinez, National Center for Advancing Translational Sciences, National Institutes of Health, Rockville, MD, USA; email: natalia.martinez@nih.gov
[1] Shen, M et al. Quantitative high-throughput phenotypic screening of pediatric cancer cell lines identifies multiple opportunities for drug repurposing. Oncotarget 2017 Dec 19;9(4):4758-4772. PMID 29435139.
The cells were obtained from University of North Carolina (UNC), Pediatric Preclinical Testing Program (PPT), and Coriell Institute (CI).
qHTS cell viability assay:
Cells were assayed in growth media at a density of 500-1,000 cells/well. Five microliters of cells were dispensed into 1,536-well, white, solid-bottom, TC-treated plates (Greiner Bio One) using a multidrop dispenser and incubated at 37 degrees C, 5% CO2, under a humidified atmosphere for 5 hours. Twenty-three nanoliters of compounds and controls (neutral control DMSO or positive control bortezomib at final concentration of 2.3 µM) were subsequently transferred by Kalypsys pintool. For primary screens, the MIPE collection was tested at 11-point dilutions (final concentrations range from 0.78 nM to 46 µM) and the NPC collection at 8-point dilutions (final concentrations range from 0.59 nM to 46 µM). Compounds tested in follow-up screens were assayed at 11-point dilutions. Cells were incubated for 48 hours, followed by addition of 3 µL of CellTiter-Glo (Promega). After a 15 min incubation at room temperature, samples were analyzed for luminescence intensity using a ViewLux High-throughput CCD imager equipped with clear filters.
Potency is the fitted concentration of half-maximal effect.

Compound	Potency
CC[C@@]1(O)C(=O)OCc2c1cc1n(c2=O)Cc2cc3ccccc3nc2-1	58.5 nM (active)
C[C@@]12OC(=O)[C@]1([C@@H](O)[C@@H]1C=CCCC1)NC(=O)[C@H]2CCCl	737 nM (active)
CS(=O)(=O)c1ccc(C(=O)C2C(=O)CCCC2=O)c([N+](=O)[O-])c1	inactive
CC[C@@H]1[C@@H](C)O[C@@](O)([C@@H](C)[C@H](O)[C@H](C)[C@H]2OC(=O)C=CC=C[C@@H](C)[C@@H]([C@@H](C)[C@@H](O)[C@H](C)[C@@]3(O)C[C@H](O[C@H]4C[C@H](O)[C@H](O)[C@H](C)O4)[C@H](CC)[C@@H](C)O3)OC(=O)C=CC=C[C@@H]2C)C[C@H]1O[C@H]1C[C@H](O)[C@H](O)[C@H](C)O1	inactive
CCC(=O)OC1CCC2C3CCC4=CC(=O)CC[C@@]4(C)C3CC[C@]12C (stereo partly drawn)	inactive
O=C(O)CCCOc1ccc(Cl)cc1Cl	inactive
Cc1c(C(=O)Nc2cccc(C(F)(F)F)c2)cc(-c2ccccc2)n1CCCN1CCOCC1	42700 nM (active)
Cc1[nH]nc2ccc(-c3cncc(OC[C@@H](N)Cc4c[nH]c5ccccc45)c3)cc12	2330 nM (active)
CC=C(C)C(=O)N[C@@H](c1ccccc1)[C@@H](O)C(=O)O[C@H]1C[C@@]2(O)[C@@H](OC(=O)c3ccccc3)[C@@H]3[C@]4(OC(C)=O)CO[C@@H]4C[C@H](O)[C@@]3(C)C(=O)[C@H](OC(C)=O)C(=C1C)C2(C)C	inactive
CCCCCC[C@H]1C(=O)O[C@H](C)[C@H](NC(=O)c2cccc(NC=O)c2O)C(=O)O[C@@H](C)[C@@H]1OC(=O)CC(C)C	5850 nM (active)
COc1cc2cc(c1Cl)N(C)C(=O)C[C@H](OC(=O)C(C)C)[C@]1(C)O[C@H]1[C@H](C)[C@@H]1C[C@@](O)(NC(=O)O1)[C@H](OC)C=CC=C(C)C2	1170 nM (active)
C=CCON=C(C[C@H]1O[C@@H]2O[C@]3(C)CC[C@@H]4[C@H](C)CC[C@@H]([C@H]1C)[C@@]24OO3)[C@H]1O[C@@H]2O[C@]3(C)CC[C@H]4[C@H](C)CC[C@@H]([C@@H]1C)[C@@]24OO3	522 nM (active)
CC(=O)[O][Hg][c]1ccccc1	3290 nM (active)
Cc1ccccc1-n1c(Cn2ncc3c(N)ncnc32)nc2cccc(C)c2c1=O	522 nM (active)
CC(C)[C@]12O[C@@H]1[C@@H]1O[C@]13[C@]1(O[C@H]1C[C@@H]1C4=C(CC[C@@]13C)C(=O)OC4)[C@H]2O	147 nM (active)
C[C@@H]1CC[C@@]2(OC1)O[C@H]1C[C@H]3[C@@H]4CC=C5C[C@@H](O[C@@H]6O[C@H](CO)[C@@H](O[C@@H]7O[C@@H](C)[C@H](O)[C@@H](O)[C@@H]7O)[C@H](O)[C@@H]6O[C@@H]6O[C@@H](C)[C@H](O)[C@@H](O)[C@@H]6O)CC[C@]5(C)[C@@H]4CC[C@]3(C)[C@@H]1[C@H]2C	4650 nM (active)
C[C@H]1CCCC=CC2C[C@H](O)C[C@@H]2[C@H](O)C=CC(=O)O1 (stereo partly drawn)	117 nM (active)
O=C(N[C@H]1CN2CCC1CC2)c1ccc(Cl)cc1	23300 nM (active)
CC(C)N[C@@H]1CCn2c(=O)[nH]c3cccc(c32)[C@@H]1O	inactive
S=C(SSC(=S)N1CCCCC1)N1CCCCC1	1040 nM (active)
CC1=C(O)C(=O)C=C2C1=CC=C1[C@@]2(C)CC[C@@]2(C)[C@@H]3C[C@](C)(C(=O)O)CC[C@]3(C)CC[C@]12C	1850 nM (active)
CCCN1CCO[C@@H]2c3cc(O)ccc3OC[C@@H]21	inactive
C[C@@H]1O[C@@H](O[C@@H]2C=C3CC[C@@H]4[C@@H](CC[C@]5(C)[C@H](c6ccc(=O)oc6)CC[C@@]45O)[C@@]3(C)CC2)[C@H](O)[C@H](O)[C@H]1O	58.5 nM (active)
Cc1c(N)nc([C@H](CC(N)=O)NC[C@@H](N)C(N)=O)nc1C(=O)N[C@H](C(=O)N[C@@H](C)[C@H](O)[C@@H](C)C(=O)N[C@@H](C(=O)NCCc1nc(-c2nc(C(=O)NCCC[S+](C)C)cs2)cs1)[C@@H](C)O)C(O[C@H]1O[C@H](CO)[C@H](O)[C@@H](O)[C@@H]1O[C@H]1O[C@H](CO)[C@@H](O)[C@H](OC(N)=O)[C@H]1O)c1cnc[nH]1 (stereo partly drawn)	inactive
CO[C@H]1CCC(O[C@H]2C[C@H]([C@]3(C)CC[C@]4(C[C@H](O)[C@@H](C)[C@@H]([C@@H](C)C=C(C)C(=O)[C@H](C)C[C@H](C)C(=O)O)O4)O3)O[C@]3(O[C@@H]([C@H]4O[C@@](O)(CO)[C@H](C)C[C@H]4C)C[C@H]3C)[C@H]2C)O[C@H]1C (stereo partly drawn)	2330 nM (active)
O=c1[nH]c2ccc(Cl)cc2c(N[C@@H]2CN3CCC2CC3)c1-c1nc2ccccc2[nH]1	1470 nM (active)
CC(C)(O)C=CC(=O)[C@](C)(O)[C@H]1[C@H](O)C[C@]2(C)[C@@H]3CC=C4[C@@H](C=C(O)C(=O)C4(C)C)[C@]3(C)C(=O)C[C@@]12C	58.5 nM (active)
O=C(O)COc1nc(Cl)c(Cl)cc1Cl	inactive
